# Results reported in the supplement of paper PMC8728848.
# This excerpt belongs to a sample that is enriched for the strongest signals.
# Key:
# Assay in all cases: glycan array binding signal (z-score within array); higher = stronger binding
# Details in all cases: glycan notation: IUPAC condensed, linker removed
# [1] = system: GlcNAc(b1-4)GlcNAc(b1-4)GlcNAc(b1-4)GlcNAc(b1-4)GlcNAc
# Outline: (§1)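 The Consortium for Functional Glycomics database supplied 3228 glycan arrays, of which those lacking an available protein sequence were dropped. The binding signal, a within-array Z-score, was averaged across arrays of the same protein sequence and across linkers. Negative scores can be read as non-binding.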
# [2] = system: GlcNAc(b1-4)[GlcNAc(b1-6)]GalNAc
# Outline: as §1
# Kdn(a2-3)Gal(b1-3)GlcNAc = system: Kdn(a2-3)Gal(b1-3)GlcNAc
# Outline: as §1
# [3] = system: GlcNAc(b1-4)GlcNAc(b1-4)GlcNAc(b1-4)GlcNAc(b1-4)GlcNAc(b1-4)GlcNAc
# Outline: as §1
# GlcNAc3Prop(b1-4)GlcNAc = system: GlcNAc3Prop(b1-4)GlcNAc
# Outline: as §1
# GlcNAc(b1-6)GalNAc = system: GlcNAc(b1-6)GalNAc
# Outline: as §1
# [4] = system: GlcNAc(b1-3)[GlcNAc(b1-6)]Gal(b1-4)GlcNAc
# Outline: as §1
# [5] = system: GlcNAc(b1-3)[GlcNAc(b1-4)][GlcNAc(b1-6)]GlcNAc
# Outline: as §1
# [6] = system: GlcNAc(b1-6)Gal(b1-4)GlcNAc
# Outline: as §1
# [7] = system: GlcNAc6S(b1-3)Gal(b1-4)GlcNAc
# Outline: as §1
# Chain of CHT (Homo sapiens) (chain, as listed by the source): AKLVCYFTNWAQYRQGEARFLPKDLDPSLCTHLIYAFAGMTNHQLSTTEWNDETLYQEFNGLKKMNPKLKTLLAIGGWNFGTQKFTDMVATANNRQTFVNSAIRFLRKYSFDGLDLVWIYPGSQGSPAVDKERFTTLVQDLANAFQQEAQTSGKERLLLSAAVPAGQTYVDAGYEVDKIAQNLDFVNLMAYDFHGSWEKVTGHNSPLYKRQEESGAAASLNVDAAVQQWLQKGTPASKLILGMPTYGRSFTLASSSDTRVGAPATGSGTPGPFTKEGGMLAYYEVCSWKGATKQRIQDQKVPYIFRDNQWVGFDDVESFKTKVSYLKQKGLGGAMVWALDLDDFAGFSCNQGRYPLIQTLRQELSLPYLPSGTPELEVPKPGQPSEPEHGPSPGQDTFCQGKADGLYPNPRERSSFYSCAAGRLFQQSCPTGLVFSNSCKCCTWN
# Chain of CHI3L1 (Homo sapiens), P36222 (P36222 whole entry): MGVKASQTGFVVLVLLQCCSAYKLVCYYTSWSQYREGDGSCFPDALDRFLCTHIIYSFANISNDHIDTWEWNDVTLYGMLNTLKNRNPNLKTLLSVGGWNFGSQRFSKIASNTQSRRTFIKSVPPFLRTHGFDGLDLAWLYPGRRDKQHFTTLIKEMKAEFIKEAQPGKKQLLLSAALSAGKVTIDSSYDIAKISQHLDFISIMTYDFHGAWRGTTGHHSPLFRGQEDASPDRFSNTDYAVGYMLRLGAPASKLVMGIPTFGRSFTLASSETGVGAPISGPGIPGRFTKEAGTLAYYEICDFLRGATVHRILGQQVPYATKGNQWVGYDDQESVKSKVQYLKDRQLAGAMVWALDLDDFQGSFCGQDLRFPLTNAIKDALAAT
# Chain of PILRa (Mus musculus), Q2YSF3 (Q2YSF3 entry or part of it): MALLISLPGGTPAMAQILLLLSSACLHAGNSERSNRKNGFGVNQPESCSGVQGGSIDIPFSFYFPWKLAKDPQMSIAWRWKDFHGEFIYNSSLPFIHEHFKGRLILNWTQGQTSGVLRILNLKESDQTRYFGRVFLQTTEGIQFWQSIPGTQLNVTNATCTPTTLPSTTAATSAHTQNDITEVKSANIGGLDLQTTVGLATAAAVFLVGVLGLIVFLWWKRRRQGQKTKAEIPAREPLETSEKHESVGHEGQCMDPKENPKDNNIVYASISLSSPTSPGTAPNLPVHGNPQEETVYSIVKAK
# Chain of wLAT-1A (Homo sapiens), Q01650 (Q01650 whole entry): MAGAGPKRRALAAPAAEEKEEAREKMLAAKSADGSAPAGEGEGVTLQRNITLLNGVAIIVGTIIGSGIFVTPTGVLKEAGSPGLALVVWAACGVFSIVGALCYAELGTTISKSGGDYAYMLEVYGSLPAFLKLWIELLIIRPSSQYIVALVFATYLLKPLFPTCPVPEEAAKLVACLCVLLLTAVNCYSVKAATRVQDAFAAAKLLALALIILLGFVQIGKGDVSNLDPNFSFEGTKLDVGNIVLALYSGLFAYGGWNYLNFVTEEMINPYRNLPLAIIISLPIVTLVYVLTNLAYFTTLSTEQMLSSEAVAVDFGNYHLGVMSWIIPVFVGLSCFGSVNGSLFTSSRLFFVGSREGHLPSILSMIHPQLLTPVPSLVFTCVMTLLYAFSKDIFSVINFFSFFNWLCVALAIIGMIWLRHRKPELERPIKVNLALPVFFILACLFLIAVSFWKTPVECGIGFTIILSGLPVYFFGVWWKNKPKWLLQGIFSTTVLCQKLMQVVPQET
# Chain of C3b (Homo sapiens), P01024 (P01024 23-667): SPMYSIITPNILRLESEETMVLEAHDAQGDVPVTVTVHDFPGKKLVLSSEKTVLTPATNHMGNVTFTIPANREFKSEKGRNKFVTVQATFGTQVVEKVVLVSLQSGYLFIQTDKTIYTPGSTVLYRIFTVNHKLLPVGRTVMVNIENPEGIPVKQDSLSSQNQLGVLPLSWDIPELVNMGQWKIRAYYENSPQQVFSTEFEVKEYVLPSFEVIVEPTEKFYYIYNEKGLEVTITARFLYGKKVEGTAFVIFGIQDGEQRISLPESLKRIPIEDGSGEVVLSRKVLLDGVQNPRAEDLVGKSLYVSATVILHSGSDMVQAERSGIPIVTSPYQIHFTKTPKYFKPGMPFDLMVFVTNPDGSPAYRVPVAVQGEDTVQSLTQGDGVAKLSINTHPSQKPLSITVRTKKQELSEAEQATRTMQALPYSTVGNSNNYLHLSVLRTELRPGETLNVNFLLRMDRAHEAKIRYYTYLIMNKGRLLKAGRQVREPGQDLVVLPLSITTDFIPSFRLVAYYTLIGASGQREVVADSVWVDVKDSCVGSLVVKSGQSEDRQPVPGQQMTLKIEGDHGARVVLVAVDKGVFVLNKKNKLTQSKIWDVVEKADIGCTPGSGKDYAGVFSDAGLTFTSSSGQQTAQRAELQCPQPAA
# Chain of Avaren (Actinomycete K97) (chain, as listed by the source): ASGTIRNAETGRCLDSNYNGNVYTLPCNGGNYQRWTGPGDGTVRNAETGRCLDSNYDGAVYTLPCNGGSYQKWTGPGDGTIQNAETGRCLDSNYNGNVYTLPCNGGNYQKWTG
# Chain of PILRb (Mus musculus), Q2YSF2 (Q2YSF2 entry or part of it): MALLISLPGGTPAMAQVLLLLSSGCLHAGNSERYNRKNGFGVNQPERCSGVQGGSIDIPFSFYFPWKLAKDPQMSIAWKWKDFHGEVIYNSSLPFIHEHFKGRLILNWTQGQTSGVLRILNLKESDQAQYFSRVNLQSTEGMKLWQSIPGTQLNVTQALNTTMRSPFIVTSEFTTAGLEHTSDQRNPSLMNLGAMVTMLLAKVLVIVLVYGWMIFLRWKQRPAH
# Chain of SRLC (Mus musculus), Q8VIF6 (Q8VIF6 other isoform, or with tags, fused parts or gaps): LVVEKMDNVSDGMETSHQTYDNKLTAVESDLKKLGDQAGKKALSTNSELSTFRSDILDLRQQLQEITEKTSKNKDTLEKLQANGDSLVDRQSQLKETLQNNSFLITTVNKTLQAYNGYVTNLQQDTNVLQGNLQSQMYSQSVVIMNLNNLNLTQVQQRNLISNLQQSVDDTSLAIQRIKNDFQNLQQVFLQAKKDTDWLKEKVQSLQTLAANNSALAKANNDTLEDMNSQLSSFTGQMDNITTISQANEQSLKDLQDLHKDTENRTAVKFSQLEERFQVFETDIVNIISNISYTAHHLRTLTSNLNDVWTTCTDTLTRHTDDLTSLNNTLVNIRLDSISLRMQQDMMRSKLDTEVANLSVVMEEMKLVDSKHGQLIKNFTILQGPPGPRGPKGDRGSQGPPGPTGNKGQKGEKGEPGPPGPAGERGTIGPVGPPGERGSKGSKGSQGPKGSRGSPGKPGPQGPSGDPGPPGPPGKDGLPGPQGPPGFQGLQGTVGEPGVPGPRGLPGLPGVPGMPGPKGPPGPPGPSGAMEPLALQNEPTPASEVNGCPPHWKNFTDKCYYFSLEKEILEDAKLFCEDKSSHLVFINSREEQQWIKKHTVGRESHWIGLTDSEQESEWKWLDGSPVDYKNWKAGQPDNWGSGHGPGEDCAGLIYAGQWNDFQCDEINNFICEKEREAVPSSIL
# Chain of Regenerating Gene IV (Homo sapiens), Q9BYZ8 (Q9BYZ8 whole entry, looked up): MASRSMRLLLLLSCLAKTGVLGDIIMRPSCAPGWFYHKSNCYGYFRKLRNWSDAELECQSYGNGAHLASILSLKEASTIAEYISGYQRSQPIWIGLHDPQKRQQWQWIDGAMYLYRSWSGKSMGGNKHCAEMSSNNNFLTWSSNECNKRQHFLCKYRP
# Chain of Neurocan (Homo sapiens), O14594 (O14594 other isoform, or with tags, fused parts or gaps): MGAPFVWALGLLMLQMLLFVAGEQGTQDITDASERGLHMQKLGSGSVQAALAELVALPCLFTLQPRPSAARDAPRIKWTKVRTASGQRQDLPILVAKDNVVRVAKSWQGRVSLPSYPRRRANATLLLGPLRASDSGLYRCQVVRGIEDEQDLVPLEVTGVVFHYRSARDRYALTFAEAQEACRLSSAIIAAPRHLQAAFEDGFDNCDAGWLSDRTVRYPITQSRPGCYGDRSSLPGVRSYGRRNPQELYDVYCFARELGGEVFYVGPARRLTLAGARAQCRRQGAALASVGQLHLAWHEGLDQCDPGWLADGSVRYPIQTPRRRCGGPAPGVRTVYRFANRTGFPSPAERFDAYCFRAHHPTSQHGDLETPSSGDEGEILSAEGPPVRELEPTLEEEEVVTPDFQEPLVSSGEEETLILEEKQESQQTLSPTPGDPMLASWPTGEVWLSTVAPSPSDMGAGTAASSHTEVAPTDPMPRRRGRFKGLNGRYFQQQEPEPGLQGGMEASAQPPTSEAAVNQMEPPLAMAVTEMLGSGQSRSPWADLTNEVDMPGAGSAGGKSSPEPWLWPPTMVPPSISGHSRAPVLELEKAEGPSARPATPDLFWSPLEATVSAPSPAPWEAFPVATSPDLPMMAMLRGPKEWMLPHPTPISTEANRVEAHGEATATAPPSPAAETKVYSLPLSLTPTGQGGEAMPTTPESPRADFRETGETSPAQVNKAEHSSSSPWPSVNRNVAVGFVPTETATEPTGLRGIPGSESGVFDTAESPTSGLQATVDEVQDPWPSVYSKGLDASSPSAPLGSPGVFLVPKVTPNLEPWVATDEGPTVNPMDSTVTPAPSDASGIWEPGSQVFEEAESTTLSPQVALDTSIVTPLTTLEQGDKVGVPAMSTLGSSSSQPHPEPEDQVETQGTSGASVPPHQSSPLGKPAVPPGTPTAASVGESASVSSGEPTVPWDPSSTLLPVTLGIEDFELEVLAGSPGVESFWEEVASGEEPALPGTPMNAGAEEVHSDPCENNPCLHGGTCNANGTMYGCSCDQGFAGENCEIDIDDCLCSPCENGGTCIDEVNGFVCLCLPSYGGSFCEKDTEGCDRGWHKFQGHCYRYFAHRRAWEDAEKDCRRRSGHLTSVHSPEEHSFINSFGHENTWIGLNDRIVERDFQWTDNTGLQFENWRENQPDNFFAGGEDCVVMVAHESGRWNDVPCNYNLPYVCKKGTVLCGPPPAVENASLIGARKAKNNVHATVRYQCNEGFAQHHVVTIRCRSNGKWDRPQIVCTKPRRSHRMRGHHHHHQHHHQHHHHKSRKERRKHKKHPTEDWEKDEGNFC
# Chain of Aggrecan (Rattus norvegicus), NP_071526 (chain, as listed by the source): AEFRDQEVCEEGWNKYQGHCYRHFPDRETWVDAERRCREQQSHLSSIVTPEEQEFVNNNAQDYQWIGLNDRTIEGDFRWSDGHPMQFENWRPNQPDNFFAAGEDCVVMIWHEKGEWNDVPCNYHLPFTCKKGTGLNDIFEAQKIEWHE
substance,measurement,setting,value
"Neurocan (Homo sapiens), O14594",glycan array binding signal (z-score),[1],-0.99
"Siglec-8 (Homo sapiens), Q9NYZ4",glycan array binding signal (z-score),[1],-0.111
same,glycan array binding signal (z-score),[2]; mutation: R125K,-0.467
"HARE (Homo sapiens), Q8WWQ8",glycan array binding signal (z-score),Kdn(a2-3)Gal(b1-3)GlcNAc,-0.646
"Aggrecan (Rattus norvegicus), NP_071526",glycan array binding signal (z-score),[2],0.018
"CHI3L1 (Homo sapiens), P36222",glycan array binding signal (z-score),[3],15.6
same,glycan array binding signal (z-score),[1],14.5
same,glycan array binding signal (z-score),GlcNAc3Prop(b1-4)GlcNAc,-0.044
"PILRb (Mus musculus), Q2YSF2",glycan array binding signal (z-score),[1],-0.432
same,glycan array binding signal (z-score),GlcNAc(b1-6)GalNAc,-0.025
Avaren (Actinomycete K97),glycan array binding signal (z-score),[4],-0.108
same,glycan array binding signal (z-score),GlcNAc(b1-6)GalNAc,-0.119
"wLAT-1A (Homo sapiens), Q01650",glycan array binding signal (z-score),GlcNAc(b1-6)GalNAc,0.369
same,glycan array binding signal (z-score),GlcNAc3Prop(b1-4)GlcNAc,0.213
"Regenerating Gene IV (Homo sapiens), Q9BYZ8",glycan array binding signal (z-score),GlcNAc3Prop(b1-4)GlcNAc,-0.463
"C3b (Homo sapiens), P01024",glycan array binding signal (z-score),[5],7.72
same,glycan array binding signal (z-score),[2],2.75
"PILRa (Mus musculus), Q2YSF3",glycan array binding signal (z-score),[6],-0.314
same,glycan array binding signal (z-score),GlcNAc3Prop(b1-4)GlcNAc,-0.331
same,glycan array binding signal (z-score),[7],0.098
MpAFP RI GFP (Marinomonas primoryensis),glycan array binding signal (z-score),[3],-0.527
CHT (Homo sapiens),glycan array binding signal (z-score),"[3]; mutation: D138V, E140I",11.9
same,glycan array binding signal (z-score),"[1]; mutation: D138V, E140I",8.66
same,glycan array binding signal (z-score),"Kdn(a2-3)Gal(b1-3)GlcNAc; mutation: D138V, E140I",-0.105
"SRLC (Mus musculus), Q8VIF6",glycan array binding signal (z-score),Kdn(a2-3)Gal(b1-3)GlcNAc,-0.229
